Records with an inconclusive call do not appear. The source made the active and inactive calls. Rule for the calls: active = hit-call score of the fitted dose curve at least 0.9, where 1 is the maximum; inconclusive = response in the unintended direction; inactive = score below 0.9.

Sequence of Nuclear receptor subfamily 1 group I member 2 (Homo sapiens) (O75469 whole entry, looked up): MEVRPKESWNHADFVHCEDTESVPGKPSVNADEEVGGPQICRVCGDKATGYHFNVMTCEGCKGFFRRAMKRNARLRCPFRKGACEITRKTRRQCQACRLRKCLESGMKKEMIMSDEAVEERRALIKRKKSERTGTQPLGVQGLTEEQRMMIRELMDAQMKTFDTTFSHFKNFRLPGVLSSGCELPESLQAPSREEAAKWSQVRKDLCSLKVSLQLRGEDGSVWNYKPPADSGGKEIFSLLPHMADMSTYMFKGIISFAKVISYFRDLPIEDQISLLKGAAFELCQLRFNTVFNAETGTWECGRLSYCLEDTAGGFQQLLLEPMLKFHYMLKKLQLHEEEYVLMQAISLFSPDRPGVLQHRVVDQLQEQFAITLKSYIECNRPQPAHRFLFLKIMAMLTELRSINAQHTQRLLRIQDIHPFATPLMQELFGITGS

For this assay, the target named is Nuclear receptor subfamily 1 group I member 2 (Homo sapiens) (UniProt O75469). Nature of the assay: ATG_PXR_TRANS: Attagene TRANS-FACTORIAL HepG2 Assay for human Pregnane X Receptor (PXR) (AID 2283008). The protocol:
ATG_TRANS is a cell-based, multiplexed-readout assay that uses HepG2, a human liver cell line, with measurements taken at 24 hours after chemical dosing in a 24-well plate.ATG_PXR_TRANS is one of 30 assay component(s) measured or calculated from the ATG_TRANS assay. It is designed to make measurements of mRNA induction, a form of inducible reporter, as detected with fluorescence intensity signals by Reverse transcription polymerase chain reaction (RT-PCR) and Capillary electrophoresis technology.Data from the assay component ATG_PXR_TRANS was analyzed into 1 assay endpoint. This assay endpoint, ATG_PXR_TRANS, was analyzed in the positive analysis fitting direction relative to DMSO as the negative control and baseline of activity. Using a type of inducible reporter, measures of mRNA for gain-of-signal activity can be used to understand the reporter gene at the transcription factor-level as they relate to the gene NR1I2. Furthermore, this assay endpoint can be referred to as a primary readout, because this assay has produced multiple assay endpoints where this one serves a reporter gene function. To generalize the intended target to other relatable targets, this assay endpoint is annotated to the nuclear receptor intended target family, where the subfamily is non-steroidal.
Human liver HepG2 cells are transiently transfected with multiple reporter transcription units (MRTUs) in 6-well plates using FuGene 6 reagent (Roche; 3 ml FuGene/1 mg DNA). The MRTU constructs are regulated by a cis-regulating element (promoter). […] A major difference between the CIS and TRANS system is that in CIS activities of endogenous TFs are measured, whereas the TRANS assay evaluates changes in activities of exogenous, chimeric NR-Gal4 proteins. […] At the end of 24 hour incubation, total RNA was isolated using TriZol reagent (Invitrogen). The isolated RNA is then reverse-transcribed using oligo(dT) primer and Mo-MLV reverse transcriptase (Invitrogen) with DNAse I (Ambion) treatment for 30 min. The one-tenth of the produced cDNA was amplified by PCR using Taq DNA polymerase (Invitrogen) and two reporter sequence-specific primers. The PCR products were fluorescently labeled by primer extension with 6-arboxyfluorescein (6-FAM) 5'-labeled reporter sequence-specific primer (2 min at 95 C, 20 s at 68 C and 10 min at 72 C) and these products were digested with 5U of HpaI (New England Biolabs) for 2h at 37 C. The fragments were purified using Qiaquick PCR columns (Qiagen), analyzed on an ABI 3130xL genetic analyzer (Applied Biosystems) with peak positions identified by using a set of X-rhodamine (ROX)-labeled MapMarker1000 molecular weight standards (BioVentures). The raw capillary electrophoresis data was processed using Attagraph software (Attagene).
Turning to `CCCC=NO`, the call was inactive.
On the same count and under the same terms, with `C=CC(=O)OCC(CC)CCCC` (stereo not given) the entry was “inactive”.
Still for that read-out and setting: with `CC1CCCC1.[C-]#[O+].[C-]#[O+].[C-]#[O+].[Mn]` the entry was “inactive”.
The same measure, in the same setting: with `N#CCCCl` the entry was “inactive”.
As for `C=CC(=O)OCCCCOC(=O)C=C`, the molecule was called inactive.
The same measure, in the same setting: then `CCCCCCCCCCCCCCCC[N+](C)(C)C`, with “inactive”.
In the case of `Clc1ccc(-c2ccccc2)cc1`, the molecule was called inactive.
A word on the AC50: it is the concentration giving half of the maximal activity seen. In the case of `CCC(C)c1cc([N+](=O)[O-])cc([N+](=O)[O-])c1OC(=O)C=C(C)C` (stereo not given), the AC50 is 1.6 µM (active).
Still for that read-out and setting: then `CNC(=O)Oc1cc(C)c(SC)c(C)c1`, with 13.3 µM (active); and `Nc1c(Cl)c(Cl)c(Cl)c(Cl)c1Cl`, with 13.3 µM (active).
Consider `N#Cc1cccc(C#N)c1`, for which the outcome was inactive.
For the molecule `ClCC(Cl)Cl`, the AC50 was 26.6 µM (active).
`COc1cc(OC)nc(Oc2cccc(Oc3nc(OC)cc(OC)n3)c2C(=O)O)n1`: the molecule was classed as inactive.
As for `CC1(C)[C@H](C(=O)O[C@H](C#N)c2cccc(Oc3ccccc3)c2)[C@@H]1C=C(Br)Br`, the AC50 was 0.166 µM (active).
Regarding `Nc1ccccc1C(=O)OCCc1ccccc1`, the AC50 was 19.2 µM (active).
In the case of `Cl/C=C\CCl`, the outcome was inactive.
As for `Cc1ccc(OP(=O)(Oc2ccc(C)cc2)Oc2ccc(C)cc2)cc1` (tested in a mixture with another compound), the AC50 is 0.596 µM (active).
As to `CC1(C)CC(=O)CC(C)(C)N1[O]`, the outcome was inactive.
Take `O=P(O)(Oc1ccccc1)Oc1ccccc1`: the call was inactive.
Turning to `O=c1[nH]c(Cl)c(Cl)cc1Cl`, the molecule was classed as inactive.
Regarding `SCc1ccco1`, the molecule was called inactive.
Still for that read-out and setting: with `O=C(NCNC(=O)NC1C(=O)NC(=O)N1CO)NC1C(=O)NC(=O)N1CO` (stereo not given) the entry was “inactive”.
Consider `CC(C)COP(=O)(OCC(C)C)OCC(C)C`, for which the AC50 is 1.52 µM (active).
`CCC(C)(C)O`: the call was inactive.
Same read-out and setting: then `CCOP(=O)(OCC)Oc1ccc([N+](=O)[O-])cc1`, with “inactive”.
The same measure, in the same setting: with `CCOC(=O)C1OC1(C)c1ccccc1` (stereo not given) the entry was “inactive”; with `CN(C)CCC#N`, “inactive”.
On to `Cc1ccc(C)c2ccccc12`, for which the AC50 was 51.3 µM (active).
Regarding `CCOC(=O)COc1ccc(Cl)cc1Cl`, the molecule was called inactive.
Same read-out and setting: with `O=C(O)CCCc1ccc(N(CCCl)CCCl)cc1` the entry was “inactive”; with `CCC[N+](=O)[O-]`, “inactive”; with `C=C(Cl)CCl`, “inactive”.
Take `O=[N+]([O-])c1cc([N+](=O)[O-])c2ccccc2c1`: the AC50 is 9.2 µM (active).
In the case of `Nc1ccc([N+](=O)[O-])cc1N`, the result was inactive.
On the same count and under the same terms, then `COC(=O)c1ccccc1S(=O)(=O)NC(=O)Nc1nc(C)cc(C)n1`, with “inactive”; and `CC1(C)C(=O)NC(=O)NC1=O`, with “inactive”.
In the case of `CC(C)(c1cc(Cl)c(O)c(Cl)c1)c1cc(Cl)c(O)c(Cl)c1`, the AC50 is 1.87 µM (active).
In the case of `C[C@]12CC[C@H]3[C@@H](CC[C@@]45O[C@@H]4C(O)=C(C#N)C[C@]35C)[C@@H]1CC[C@@H]2O`, the AC50 is 27.4 µM (active).
With `O=S(=O)(O)O`, the result was inactive.
On to `NNc1ccccc1`, for which the AC50 was 36.6 µM (active).

The values are drawn from PubChem BioAssay (EPA / NIEHS).
